Data on 17 compounds can be found in PubChem BioAssay (EPA / NIEHS).

Records with an inconclusive call do not appear. The source made the active and inactive calls. The calls were made as follows: active = hit-call score of the fitted dose curve at least 0.9, where 1 is the maximum; inconclusive = response in the unintended direction; inactive = score below 0.9.

A short description of assay [1]: TOX21_p53_BLA_p2_viability: Viability Assessment in the Tox21 HCT-116 p53 Agonism Beta-lactamase Assay, Phase 2 (AID 2283591).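 Also: compound exposure lasted 16 h at 37 °C; actives lower the ATP signal meaning cytotoxicity.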 The gist of the method:
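Cytotoxicity readout: CellTiter-Glo ATP luminescence, 30 min at room temperature, after the beta-lactamase read. Cells were HCT116 exposed 16 h at 37C to compounds pin-transferred at 217-fold dilution from DMSO stocks.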

Assay [2] in a line: TOX21_p53_BLA_p3_viability: Viability Assessment in the Tox21 HCT-116 p53 Agonism Beta-lactamase Assay, Phase 3 (AID 2283593).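 Also: cells exposed to compound for 16 h before reading.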 The gist of the method:
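Cellular ATP was quantified by CellTiter-Glo luminescence, read after 30 min at room temperature. Beforehand, HCT116 cells (4000/well) received compound 5 h post-seeding, 217-fold diluted from DMSO, then incubated 16 h at 37C.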

The target in assay [3] is Cellular tumor antigen p53 (Homo sapiens) (UniProt P04637). The experiment in a line: TOX21_p53_BLA_p5_ratio: Tox21 HCT-116 p53 Agonism Beta-lactamase Assay, Ratio, Phase 5 (AID 2283599). The method, boiled down: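 Beta-lactamase reporter ratio (blue 460 nm over green 530 nm, 405 nm excitation) after 2 h CCF4-AM loading, in HCT-116 cells exposed 16 h at 37 C to compounds pinned at 217-fold dilution. Increases relative to DMSO baseline scored.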
Cellular tumor antigen p53 (Homo sapiens), sequence (P04637 whole entry, looked up): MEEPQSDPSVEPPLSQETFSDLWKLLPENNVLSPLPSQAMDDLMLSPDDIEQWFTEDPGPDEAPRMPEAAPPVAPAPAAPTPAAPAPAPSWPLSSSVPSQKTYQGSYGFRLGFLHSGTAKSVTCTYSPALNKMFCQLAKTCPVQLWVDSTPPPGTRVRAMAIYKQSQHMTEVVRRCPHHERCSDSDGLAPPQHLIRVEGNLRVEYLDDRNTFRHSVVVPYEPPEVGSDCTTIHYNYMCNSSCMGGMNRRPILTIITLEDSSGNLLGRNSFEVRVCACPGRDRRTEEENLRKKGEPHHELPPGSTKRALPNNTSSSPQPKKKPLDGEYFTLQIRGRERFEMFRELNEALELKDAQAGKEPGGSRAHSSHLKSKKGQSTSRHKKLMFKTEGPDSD

Assay [4] can be described thus: TOX21_p53_BLA_p5_viability: Viability Assessment in the Tox21 HCT-116 p53 Agonism Beta-lactamase Assay, Phase 5 (AID 2283600). The method, boiled down: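 Viability is taken from cellular ATP content, measured by luciferase luminescence in the same wells after the beta-lactamase ratio read. Cells are seeded at 4000 per well and exposed to DMSO-dissolved compounds, diluted 217-fold, for 16 h.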

The target in assay [5] is Cellular tumor antigen p53 (Homo sapiens) (UniProt P04637). The assay can be described thus: TOX21_p53_BLA_p4_ratio: Tox21 HCT-116 p53 Agonism Beta-lactamase Assay, Ratio, Phase 4 (AID 2283601). The method, boiled down: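 Signal is the blue/green (460nm/530nm) ratio of cleaved versus uncleaved CCF4-AM substrate, read after 2 h substrate loading. Cells were HCT116 carrying the p53-responsive beta-lactamase reporter, dosed 16 h at 37C, 5% CO2; CellTiter-Glo measured in parallel.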

A short description of assay [6]: ACEA_AR_agonist_AUC_viability: ACEA Biosciences xCELLigence Real-Time Cell Analysis on Androgen Receptor Agonism for Viability (AID 2283775).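 As to AC50: viability read 80 hours after compound addition.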 The gist of the method: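 Viability endpoint from xCELLigence impedance in 22Rv1 prostate cells at 80 h. Eight-point series, 100 uM maximum final.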
For assay [7], the target named is Cellular tumor antigen p53 (Homo sapiens) (UniProt P04637). The experiment in a line: TOX21_p53_BLA_p3_ratio: Tox21 HCT-116 p53 Agonism Beta-lactamase Assay, Ratio, Phase 3 (AID 2283596). The method, boiled down: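 Cells were seeded at 4000/well, rested 5 h at 37C, then dosed with DMSO compound solutions (217-fold dilution) for 16 h. CCF4-AM substrate was loaded for 2 h at room temperature, and the 460/530 nm emission ratio was fitted for gain of signal versus DMSO.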

Assay [8] in a line: TOX21_p53_BLA_p4_viability: Viability Assessment in the Tox21 HCT-116 p53 Agonism Beta-lactamase Assay, Phase 4 (AID 2283597).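 Also: hits lower the luminescence signal meaning cytotoxicity.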 The method, boiled down: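 Viability is taken as cellular ATP: after 16 h compound exposure of HCT116 cells and a 2 h room-temperature CCF4-AM substrate step, CellTiter-Glo reagent is added and luminescence is measured 30 min later.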
In assay [9] the target is Cellular tumor antigen p53 (Homo sapiens) (UniProt P04637). The experiment in a line: TOX21_p53_BLA_p2_ratio: Tox21 HCT-116 p53 Agonism Beta-lactamase Assay, Ratio, Phase 2 (AID 2283592). The method, boiled down: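 Cleaved-to-uncleaved substrate ratio (460 vs 530 nm) measured in HCT116 cells with an inducible beta-lactamase reporter linked to p53 activity. Compounds incubated 16 h at 37C before 2 h room-temperature CCF4-AM loading.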

The test system of assay [10] is Thyroperoxidase (TPO), gene 54314. The assay can be described thus: CCTE_Simmons_AUR_rTPO: CCTE's Amplex UltraRed Assay for Thyroperoxidase (TPO) Inhibition, Simmons Lab (AID 2283662).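 Also: potency for loss of signal meaning inhibition of peroxidase activity.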 The gist of the method: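 Rat thyroid microsomes (5 ug protein) were incubated with test compound (8 concentrations, 5 nM–87.5 uM final, 0.5% DMSO), 25 uM Amplex UltraRed and 300 uM H2O2 in 200 mM phosphate buffer for 30 min at 37C in the dark; fluorescence read at 544/590 nm.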

A short description of assay [11]: CCTE_Simmons_CellTiterGLO_HEK293T: Viability Assessment in CCTE's Assays for Thyroperoxidase (TPO) Inhibition, Simmons Lab (AID 2283665).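 Also: cells exposed to compound for 24 h before readout; actives reduce ATP signal below DMSO vehicle meaning cytotoxicity.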 The method, boiled down: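 Luminescent ATP readout (CellTiter-Glo, 20 min at room temperature) after 24 hr exposure of HEK293T cells to 5 nM–87.5 uM final compound; signal loss relative to DMSO vehicle indicated cytotoxicity; dichlone titrated as positive control.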

In assay [12] the target is Luciferin 4-monooxygenase (Photinus pyralis) (UniProt P08659). The assay can be described thus: CCTE_Simmons_QuantiLum_inhib_2: CCTE's Firefly Luciferase Inhibition Assay, Simmons Lab (AID 2283767).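 Also: potency for inhibitors that lower luciferase luminescence relative to DMSO.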 The method, boiled down:
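Cell-free QuantiLum luciferase, 5 ng/well; compounds 5 nM–87.5 uM final, 8 conc, 0.5% DMSO; 30 min, 37C, dark. Detection reagent (150 uM D-luciferin, 147 uM dATP, CoA, DTT, pH 7.8 final) injected per well, kinetic luminescence. Triplicate biological replicates.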

Luciferin 4-monooxygenase (Photinus pyralis), sequence (P08659 whole entry, looked up): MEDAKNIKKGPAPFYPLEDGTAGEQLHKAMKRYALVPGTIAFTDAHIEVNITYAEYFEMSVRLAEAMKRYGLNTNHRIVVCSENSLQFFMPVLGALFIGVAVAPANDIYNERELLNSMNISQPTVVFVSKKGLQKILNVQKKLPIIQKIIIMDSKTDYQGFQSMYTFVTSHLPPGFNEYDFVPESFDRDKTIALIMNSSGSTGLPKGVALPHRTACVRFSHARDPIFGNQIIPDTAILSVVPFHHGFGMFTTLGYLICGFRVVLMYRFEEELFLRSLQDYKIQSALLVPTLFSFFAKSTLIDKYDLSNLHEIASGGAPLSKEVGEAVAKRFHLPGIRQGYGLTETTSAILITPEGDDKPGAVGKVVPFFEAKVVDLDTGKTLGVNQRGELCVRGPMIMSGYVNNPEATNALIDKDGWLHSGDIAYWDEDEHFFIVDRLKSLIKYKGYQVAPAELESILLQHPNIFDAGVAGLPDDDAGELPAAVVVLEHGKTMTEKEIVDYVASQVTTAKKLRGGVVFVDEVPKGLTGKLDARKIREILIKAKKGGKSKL

`CCOC(=O)CC`: the compound was classed as inactive in assay [1], in assay [2], in assay [3], in [4], in assay [5] and in assay [6].

On to `O=c1cc[nH]c(=S)[nH]1`, for which the compound was classed as inactive in assay [1], in assay [2], in assay [7], in [8], in assay [3] and in assay [4]. The outcome in [5] was inactive.

Turning to `CC(=O)OC(C)C`, the compound was classed as inactive in assay [1], in assay [2], in assay [7], in assay [8], in assay [3] and in assay [4]. For the same compound, the result in assay [5] and in assay [6] was inactive.

As for `CCCCC(CC)COC(=O)c1ccccc1O` (centres undefined), the compound was classed as inactive in [1], in assay [2], in assay [8], in assay [4] and in assay [5].

`CC(=O)Oc1ccc(C(C)=O)cc1`: the outcome in [1], in [2], in assay [7], in assay [3], in [4] and in [5] was inactive.

For `O=Cc1ccc(CO)o1`, the outcome in [1], in [7], in [8], in assay [3], in assay [4] and in assay [5] was inactive.

Regarding `CC=C1CC2C=CC1C2` (centres undefined), the result in [9], in [2], in assay [7], in assay [8], in assay [3] and in [4] was inactive. For the same compound, the result in assay [5] and in assay [6] was inactive.

With `CC(=O)[C@H]1[C@H](C#N)C[C@H]2[C@@H]3CC=C4C[C@@H](O)CC[C@]4(C)[C@H]3CC[C@@]21C`, the result in [1], in [8], in [3], in assay [4] and in assay [5] was inactive.

For `CCC(C)OC(=O)c1ccc(O)cc1` (centres undefined), the result in assay [9], in assay [2], in assay [7], in assay [3], in assay [4] and in assay [5] was inactive.

Regarding `CCN(CCC#N)c1ccc(N=Nc2c(Cl)cc([N+](=O)[O-])cc2Cl)cc1`, the result in [9], in assay [2], in [7], in assay [8], in assay [3] and in assay [4] was inactive. For the same compound, in [5], the outcome was inactive. Also, the AC50 was 37.9 µM (active) in assay [10], 41.8 µM (active) in assay [11], 53.8 µM (active) in assay [12] and 3.43 µM (active) in [6].

Take `NC(=O)OCC(COC(N)=O)c1ccccc1`: the result in assay [9], in assay [2], in assay [7], in assay [3], in assay [4] and in [5] was inactive.

Turning to `COc1c2ccoc2cc2oc(=O)ccc12`, the outcome in assay [9], in assay [2], in assay [7], in assay [8], in assay [3] and in [4] was inactive. Also, the result in [5] was inactive.

As to `Cc1ccc2c(c1)C(=O)c1ccccc1C2=O`, the result in [9], in assay [2], in assay [7], in [3] and in [4] was inactive.

Turning to `C=CCCCCCCCCC(=O)OCCCC`, the result in assay [9], in assay [2], in assay [7], in assay [3] and in [4] was inactive.

Consider `O=CN1CCCCC1`, for which the outcome in assay [9], in [2], in assay [7], in assay [3], in assay [4] and in [5] was inactive.

In the case of `C(=CC=Nc1ccccc1)C=CNc1ccccc1`, the result in [9], in assay [2], in assay [7], in assay [8], in [3] and in assay [4] was inactive.

Regarding `CCCCCCC1(C)CCC(=O)O1` (centres undefined), the result in assay [9], in [2], in [7], in assay [8] and in assay [5] was inactive. Besides, in [6], the concentration at half-maximal activity (AC50) is 1.1 µM (active).

One may read the AC50 as the midpoint of the concentration-response curve, whichever way the signal moves.
